This is an account of results in PubChem BioAssay (Tox21).

Each structure is given as a SMILES string. Inconclusive results are not listed. A call without a number means that no potency is given here. Activity calls are given as the source filed them. Calls come from the whole dose curve; as a rule, active = well fitted activation curve with a large enough effect in the repeat runs; inconclusive = weak or mixed curves; inactive = no such curve, though single readings can be large or run the other way.
Potency is the fitted concentration of half-maximal effect.

The test in a line: qHTS assay for small molecules that induce genotoxicity in human embryonic kidney cells expressing luciferase-tagged ATAD5 (AID 651632). Note: nearly all actives have a fitted effect of over 15% in size. To be noted: HEK293T ATAD5-luciferase induction, 16 h; series mostly up to 83.3 µM. The text has this:
U.S. Tox21 Program National Center for Advancing Translational Sciences [NCATS] NIH Chemical Genomics Center [NCGC] U.S. Environmental Protection Agency [EPA] National Institutes of Environmental Health Sciences [NIEHS] National Toxicology Program [NTP] U.S. Food and Drug Administration [FDA] Tox21 Assay Overview: As cancer cells divide rapidly and during every cell division they need to duplicate their genome by DNA replication. The failure to do so results in the cancer cell death. Based on this concept, many chemotherapeutic agents were developed but have limitations such as low efficacy and severe side effects etc. A new cell based assay was developed to find the compounds that effectively block DNA replication either by directly damaging DNA or by inhibiting other cellular mechanisms. Enhanced Level of Genome Instability Gene 1 (ELG1; human ATAD5) protein levels increase in response to various types of DNA damage. Using a luciferase reporter-gene tagged with ATAD5, a cell-based assay [developed by Kyungjae Myung, NHGRI, NIH] was used to measure the induction of ATAD5 in human embryonic kidney cells (HEK293T). So, increase in luciferase activity can be used to identify the compounds that cause genetic stress.
Tox21 Assay Protocol Summary: For genotoxicity screening, 2,000 cells in 5 uL/well were dispensed into white, solid-bottom 1536-well plates using a Multidrop Combi (Thermo Scientific) dispenser. Following transfer of 23 nL compound or DMSO vehicle by a pin tool, the plates were incubated 16 hr at 37C and 5% CO2. 5 ul Amplite (AAT Bioquest, Inc.) was then added to each plate and following 30 min incubation at room temperature, luciferase activity was quantified on a ViewLux CCD-based plate reader.
In general terms: In qHTS, concentration-response curves come from the screen itself.
For `Cc1ccccc1OP(=O)(Oc1ccccc1C)Oc1ccccc1C`, the Potency result was “inactive”.
Consider `O=S(=O)(NS(=O)(=O)C(F)(F)F)C(F)(F)F`, for which the Potency result is “inactive”.
Turning to `COc1ccc2c3c1O[C@H]1[C@H](O)CC[C@H]4[C@@H](C2)N(C)CC[C@@]341`, the Potency result was “inactive”.
To `CCC(C)Nc1c([N+](=O)[O-])cc(C(C)(C)C)cc1[N+](=O)[O-]` (stereo not given) belongs “inactive”; to `CCOP(=O)(OCC)Oc1nc(Cl)c(Cl)cc1Cl`, “inactive”; to `CC1=C2C[C@H]3[C@@H](CC=C4C[C@@H](O)CC[C@@]43C)[C@@H]2CC[C@]12O[C@@H]1C[C@H](C)CN[C@H]1[C@H]2C`, “inactive”.
Regarding `COc1nc(C)nc(NC(=O)NS(=O)(=O)c2ccccc2Cl)n1`, the Potency result was “inactive”.
With `FC(F)C(F)(F)OCC(Cn1cncn1)c1ccc(Cl)cc1Cl` (stereo not given), the Potency entry is “inactive”.
On to `Oc1ccc([C@H]2CNCc3c2ccc(O)c3O)cc1O`, for which the Potency result was “inactive”.
For `Clc1cc(Cl)c(-c2cc(Cl)c(Cl)cc2Cl)cc1Cl`, the Potency result is “inactive”.
Consider `CCOP(=S)(OCC)SC(CCl)N1C(=O)c2ccccc2C1=O` (stereo not given), for which the Potency result was “inactive”.
Consider `C#CCC1=C(C)C(OC(=O)C2C(C=C(C)C)C2(C)C)CC1=O` (stereo not given), for which the Potency entry was “inactive”.
Turning to `CCNc1nc(NC(C)C(C)C)nc(SC)n1` (stereo not given), the Potency entry was “inactive”.
`Cc1ccc2cc3c(ccc4ccccc43)c3c2c1CC3`: the Potency result was “inactive”.
On to `CC(O)C(=O)[O][Hg][c]1ccccc1` (stereo not given), for which the Potency was 96.9 nM (active).
`CC(=O)[O][Pb]([c]1ccccc1)([c]1ccccc1)[c]1ccccc1`: the Potency entry is “inactive”.
As to `CO/N=C(\C(=O)OC)c1ccccc1CO/N=C(\C)c1cccc(C(F)(F)F)c1`, the Potency entry was “inactive”.
On to `C=CCOC(=O)c1ccccc1N`, for which the Potency result is “inactive”.
With `ClC(Cl)C(Cl)(Cl)Cl`, the Potency entry was “inactive”.
For the compound `CCn1cc[n+](C)c1` (tested in a mixture with another compound), the Potency result is “inactive”.
With `Cc1nn(-c2cc(NS(C)(=O)=O)c(Cl)cc2Cl)c(=O)n1C(F)F`, the Potency entry is “inactive”.
Turning to `O=C1C(Cl)=C(Cl)C(=O)C(Cl)=C1Cl`, the Potency result is “inactive”.
With `CNC(C)(C)Cc1ccccc1`, the Potency result is “inactive”.
To `CCC(C)c1cccc(C(C)CC)c1O` (stereo not given) belongs “inactive”.
Take `CNC(=O)O/N=C(\C)C(C)S(C)(=O)=O` (stereo not given): the Potency entry was “inactive”.
As for `C=C(C)C(=O)[O][Sn]([CH2]CCC)([CH2]CCC)[CH2]CCC`, the Potency result is “inactive”.
As to `O=C(Nc1ccc(F)cc1F)c1cccnc1Oc1cccc(C(F)(F)F)c1`, the Potency entry was “inactive”.
Next, `CCCCC(CC)COC(=O)OOC(C)(C)C` (stereo not given): “inactive”; `COP(=S)(OC)Oc1ccc([N+](=O)[O-])c(C)c1`: “inactive”.
For the compound `Clc1ccc(C(c2ccc(Cl)cc2)C(Cl)Cl)cc1`, the Potency result is “inactive”.
As for `CC(Cc1ccc2c(c1)OCO2)NO` (stereo not given), the Potency entry is “inactive”.
For the compound `CCCN`, the Potency result is “inactive”.
In the case of `NC(=O)C(Cl)Cl`, the Potency entry was “inactive”.
For the compound `O=C(NC(=O)c1c(F)cccc1F)Nc1ccc(Oc2ccc(C(F)(F)F)cc2Cl)cc1F`, the Potency result was “inactive”.
With `CCCCC(CC)COC(=O)c1ccccc1C(=O)OCC(CC)CCCC` (stereo not given), the Potency result was “inactive”.
For the compound `CCCCCCC[CH2][Sn]([Cl])([Cl])[CH2]CCCCCCC`, the Potency entry is “inactive”.
Next, `ClSC(Cl)(Cl)Cl`: “inactive”; `CC(C)C(Nc1ccc(C(F)(F)F)cc1Cl)C(=O)OC(C#N)c1cccc(Oc2ccccc2)c1` (stereo not given): “inactive”.
Take `CC(C)N(C(=O)CCl)c1ccccc1`: the Potency entry is “inactive”.
Consider `Oc1cc(Cl)cc(Cl)c1`, for which the Potency result was “inactive”.
